Several values for one entry are separate records, joined by “and”; a condition that tells them apart may be missing. Equal entries are not always repeated. Among all 5,500 compounds or so, about 2,000 (36%) were called active. Not shown: some 18% with an inconclusive outcome. Rule as the data show it: active = normalized growth mostly below about 0.91 (no sharp cut-off); inconclusive = no clear call, values can overlap the other calls; inactive = mostly above about 0.92. This is one part of the list.
Assay: chemical genetic growth profiling, strain panel (AID 1159580);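 also: tested at 20 µM; growth read once vehicle control cultures reached saturation at 30 °C; 1 = growth at the plate median or of vehicle wells; lower values mean less growth of the strain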
Conditions: S. cerevisiae deletion strains, growth OD

Measured: normalized growth

N#Cc1c(Cl)c(Cl)c(Cl)c(C#N)c1Cl
0.992 (inactive) and 0.126 (active): locus YHR030C, strain SLT2, stronger effect = lower value
active: locus YAL021C, strain ccr4, stronger effect = lower value 0.0842 | locus YAL026C, strain drs2, stronger effect = lower value 0.0831 | locus YAL030W, strain snc1, stronger effect = lower value 0.0677 | locus YBL061C, strain skt5, stronger effect = lower value 0.0748 | locus YBR009C, strain hhf1, stronger effect = lower value 0.0742 | locus YBR023C, strain chs3, stronger effect = lower value 0.0756 | locus YBR171W, strain sec66, stronger effect = lower value 0.0931 | locus YBR231C, strain swc5, stronger effect = lower value 0.077 | locus YBR279W, strain paf1, stronger effect = lower value 0.0631 | locus YCL011C, strain gbp2, stronger effect = lower value 0.0716 | locus YCL016C, strain dcc1, stronger effect = lower value 0.0812 | locus YCL061C, strain MRC1, stronger effect = lower value 0.078 | locus YCL069W, strain vba3, stronger effect = lower value 0.0768 | locus YCR088W, strain abp1, stronger effect = lower value 0.0707 | locus YDL005C, strain med2, stronger effect = lower value 0.0898 | locus YDL040C, strain nat1, stronger effect = lower value 0.0666 | locus YDR001C, strain nth1, stronger effect = lower value 0.071 | locus YDR069C, strain doa4, stronger effect = lower value 0.0807 | locus YDR137W, strain rgp1, stronger effect = lower value 0.106 | locus YDR159W, strain sac3, stronger effect = lower value 0.113 | locus YDR195W, strain ref2 0.161 | locus YDR297W, strain sur2, stronger effect = lower value 0.0715 | locus YDR334W, strain swr1, stronger effect = lower value 0.0727 | locus YDR335W, strain msn5, stronger effect = lower value 0.0699 | locus YDR392W, strain spt3, stronger effect = lower value 0.0937 | locus YEL003W, strain gim4, stronger effect = lower value 0.0699 | locus YEL037C, strain rad23, stronger effect = lower value 0.0662 | locus YEL061C, strain CIN8 (second series), stronger effect = lower value 0.0687 | locus YER015W, strain faa2, stronger effect = lower value 0.078 | locus YER016W, strain bim1, stronger effect = lower value 0.0769 | locus YER111C, strain swi4, stronger effect = lower value 0.0874 | locus YER155C, strain BEM2 (second series), stronger effect = lower value 0.108 | locus YFR010W, strain ubp6, stronger effect = lower value 0.0828 | locus YGL167C, strain pmr1, stronger effect = lower value 0.0894 | locus YGL173C, strain kem1, stronger effect = lower value 0.084 | locus YGL227W, strain vid30, stronger effect = lower value 0.0779 | locus YGL240W, strain doc1, stronger effect = lower value 0.0947 | locus YGL253W, strain hxk2, stronger effect = lower value 0.0661 | locus YHR013C, strain ard1, stronger effect = lower value 0.114 | locus YHR027C, strain rpn1, stronger effect = lower value 0.0746 | locus YHR079C, strain IRE1, stronger effect = lower value 0.142 | locus YHR142W, strain chs7, stronger effect = lower value 0.0874 | locus YJL092W, strain hpr5, stronger effect = lower value 0.0707 | locus YJL095W, strain BCK1 (second series), stronger effect = lower value 0.0749 | locus YJL115W, strain asf1, stronger effect = lower value 0.0849 | locus YJL129C, strain trk1, stronger effect = lower value 0.106 | locus YJL154C, strain vps35, stronger effect = lower value 0.07 | locus YJL164C, strain tpk1, stronger effect = lower value 0.0766 | locus YJL166W, strain qcr8, stronger effect = lower value 0.0732 | locus YJR066W, strain TOR1, stronger effect = lower value -0.00264
inactive: locus YAL013W, strain DEP1, stronger effect = lower value 1 | locus YBR021W, strain FUR4, stronger effect = lower value 0.953 | locus YBR229C, strain ROT2, stronger effect = lower value 0.991 | locus YCL029C, strain bik1, stronger effect = lower value 0.976 | locus YDL035C, strain GPR1, stronger effect = lower value 1 | locus YDL074C, strain BRE1, stronger effect = lower value 1.01 | locus YDL101C, strain DUN1, stronger effect = lower value 1 | locus YDL134C, strain PPH21, stronger effect = lower value 0.992 | locus YDL185W, strain tfp1, stronger effect = lower value 0.951 | locus YDL192W, strain arf1, stronger effect = lower value 0.984 | locus YDR101C, strain arx1, stronger effect = lower value 0.986 | locus YDR150W, strain NUM1, stronger effect = lower value 1.01 | locus YDR162C, strain NBP2, stronger effect = lower value 1.01 | locus YDR318W, strain mcm21, stronger effect = lower value 0.975 | locus YDR388W, stronger effect = lower value 0.97 | locus YDR502C, strain sam2, stronger effect = lower value 0.996 | locus YEL061C, strain CIN8, stronger effect = lower value 1 | locus YER110C, stronger effect = lower value 0.976 | locus YER155C, strain BEM2, stronger effect = lower value 0.993 | locus YER167W, strain BCK2, stronger effect = lower value 0.993 | locus YGL078C, strain dbp3, stronger effect = lower value 0.983 | locus YGL086W, strain mad1, stronger effect = lower value 0.976 | locus YGL248W, strain PDE1, stronger effect = lower value 0.994 | locus YGR078C, strain PAC10, stronger effect = lower value 1.01 | locus YGR135W, strain pre9, stronger effect = lower value 0.998 | locus YGR229C, strain SMI1, stronger effect = lower value 1 | locus YGR252W, strain gcn5, stronger effect = lower value 0.932 | locus YHR079C, strain IRE1 (second series), stronger effect = lower value 0.98 | locus YHR094C, strain hxt1, stronger effect = lower value 0.979 | locus YHR129C, strain ARP1, stronger effect = lower value 1 | locus YHR200W, strain rpn10, stronger effect = lower value 0.973 | locus YIL066C, strain RNR3, stronger effect = lower value 0.989 | locus YIL073C, strain SPO22, stronger effect = lower value 0.969 | locus YIL125W, strain kgd1, stronger effect = lower value 0.98 | locus YIR030C, strain dcg1, stronger effect = lower value 0.976 | locus YJL134W, strain LCB3, stronger effect = lower value 0.998 | locus YJL168C, strain set2, stronger effect = lower value 0.985 | locus YJL187C, strain SWE1 (second series), stronger effect = lower value 0.994 | locus YJR043C, strain POL32, stronger effect = lower value 0.994
1 (inactive) and 0.151 (active): locus YJL095W, strain BCK1, stronger effect = lower value

— PubChem BioAssay AID1159580 (chemical genetic matrix, 2015)
